Screening data (PubChem)
Tg IFNy HTS: T. gondii growth inhibition under IFN-gamma. Toxoplasma gondii growth in IFN-gamma-treated host cells; active compounds read low. activity change, negative = inhibition, % (concentration not given with the values). actives 3.8% (n = 69,000); in the data active = activity change below about -70%, passing the limit was not always enough;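 note: host cells are HeLa cells infected with Toxoplasma gondii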
Active calls of the source: *; ! = a repeat was not active. Only a selection was taken, and hits are over-represented in it overall.

SMILES	Tg IFNy HTS
Cc1cc(-c2ccccc2)c2c(C)c(C)sc2n1	-11.3
Cc1ccc2[nH]nc(C(=O)N3CCCC3c3ccc(Cc4ccccc4F)cn3)c2c1 (configuration not stated)	-105.2*
COc1ccccc1-c1nc(Cn2nnc(-c3nc(-c4ccc(Cl)c(F)c4)no3)c2C)c(C)o1	7.1
CCOc1cccc(C2c3[nH]c4ccccc4c3CCN2C(=O)c2cc(OC)c(OC)c(OC)c2)c1 (configuration not stated)	-51.7
O=C1N(Cc2ccccn2)C(=O)C2(CCN(CC3CC=CCC3)CC2)N1Cc1ccccc1 (configuration not stated)	-3.2
COc1ccc(NC(=O)c2c(NS(=O)(=O)c3ccc(C)cc3)csc2C)cc1	14.5
CC(=O)N1CCC2C(C[C@@H](CN3CCCC3)N2c2nccs2)C1 (some centres not stated)	5.8
c1ccc(CN2Cc3nccn3CC(CN3CCCC3)C2)nc1 (configuration not stated)	-17.0
C[C@@H]1CN([C@@H](C)CO)C(=O)Cc2cc(NC(=O)C3CCCCC3)ccc2O[C@@H]1CN(C)Cc1ccc(Cl)c(Cl)c1	-87.0*
CCN1CCC2(CC1)OC(=O)C(C)=C2C(=O)Nc1cccc(F)c1	180.1
CC(C)[C@H](Cn1c(=O)oc2ccccc21)NC(=O)c1cc(C(C)(C)C)[nH]n1	56.6
CN1C(=O)c2cc(NC(=O)c3cccc(F)c3)ccc2OC[C@H]2O[C@@H](CC(=O)NCC3CCCCC3)CC[C@H]21	-77.0*!
CC(C)(C)c1ccc(C(=O)/C=c2\[nH]c(=O)/c(=C\c3cccs3)s2)cc1	-102.3*
O=c1[nH]c2cc(Cl)c(Cl)c([N+](=O)[O-])c2[nH]c1=O	16.6
O=C(NCCc1c[nH]c2ccc(Cl)cc12)c1sc2ncccc2c1-n1cccc1	423.4
Cc1ccccc1Nc1nnc(-c2ccccc2)c(-c2ccccc2)n1	14.6
O=C(Nc1cccc2ccccc12)NC1CCCCC1	-93.1*
Cc1cccc(-c2nnc(-c3nc(NCCN4CCCC4)c4ccccc4n3)o2)c1	-90.4*
CC1=CC[C@@H]2CN(c3ccc(CS(C)(=O)=O)cn3)C[C@@H]2C1	34.2
CCCCc1cc(C)c2[nH]c(=O)cc(C)c2c1	-87.9*
Cc1cccc(NC(=O)N2CCC(c3nc(C(=O)N4CCCC4)c(C)o3)CC2)c1	-19.3
C=CCOCC1CN(Cc2csc(C)n2)Cc2nnn(C)c21 (configuration not stated)	90.4
Fc1ccc(-c2nnc(-c3nc(NCc4ccco4)c4ccccc4n3)o2)cc1	-85.6*
COc1ccc2[nH]cc(CCNC(=O)c3c(-c4ccccn4)noc3C)c2c1	-10.1
Cc1ccc(C2=NC3(CCN(CC(=O)NCc4ccc5c(c4)OCO5)CC3)NC2=O)cc1C	28.0
SMILES	Tg IFNy HTS
CCCCCCCCCc1nc2c(=O)[nH]c3ccccc3c2o1	4.2
CCOc1ccc(Nc2nc(-c3ccc(OC)cc3)nc3ccccc23)cc1	-42.6
CN(CCCc1cnn(C)c1)C(=O)C(O)C(F)(F)F (configuration not stated)	-4.6
CCC(c1ccc(OC)cc1)N(CC)C(=O)c1cccn1C (configuration not stated)	-50.0
CCCCCCCC(=O)OCC(=O)[C@@]1(O)CC[C@H]2[C@@H]3CCC4=CC(=O)CC[C@]4(C)[C@H]3[C@@H](O)C[C@@]21C	-5.2
O=C(OCc1ccccc1)c1ccccc1	4.9
CN1CCC(N2CCN(C(=O)C3CCN(c4cncnc4N4CCCC4)CC3)CC2)CC1	-32.9
CC(C)c1nnc(-c2coc(S(=O)(=O)N3CCC(N4CCCCC4)CC3)c2)o1	6.8
COc1ncccc1-c1ccc(CN2CCN(C)CC2)cn1	8.0
CCN1C/C(=N\S(=O)(=O)c2ccc(C)cc2)N(CC)C1=O	1.6
CNC(=O)CC1CC2(CCN(S(=O)(=O)C3CC3)CC2)Oc2ccccc21 (configuration not stated)	0.7
CN(C)CCN1C(=O)CCC2C1CCN2C(=O)Cc1ccc(F)cc1 (configuration not stated)	-4.7
O=C(NCCc1n[nH]c2c1CCCC2)C1CCN(Cc2ccco2)CC1	-2.2
CCS(=O)(=O)Nc1ccc2c(c1)C(=O)N(C)C[C@@H](OC)[C@H](C)CN(CC1CCCCC1)[C@@H](C)CO2	138.2
CC(=O)Oc1cc2c(c(C)c1OC(C)=O)CC=C1[C@@]2(C)CC[C@@]2(C)C3C[C@](C)(C(=O)O)CC[C@]3(C)CC[C@]12C (some centres not stated)	-80.5*
CN(C)Cc1cnc2n1CCN(C(=O)c1cscn1)CC2	-9.8
C[C@@H]1CCCCO[C@H](CN(C)Cc2ccncc2)[C@@H](C)CN([C@H](C)CO)C(=O)c2cc(NS(=O)(=O)c3ccc(Cl)cc3)ccc2O1	-23.0
CC1=C(C(=O)N(C)Cc2cc(C3CC3)on2)C(C)NC(=O)N1 (configuration not stated)	0.7
CNC1(c2ccc(OC)cc2)Oc2ccccc2C(C#Cc2ccccc2)=C1C (configuration not stated)	-106.6*
CCCS(=O)(=O)N1CCC(n2nnn(-c3ccccc3)c2=O)CC1	-1.6
C/C=C/c1cccc(-c2nc(C(=O)Nc3nccs3)cc3c2[C@@H](CCO)N(C(=O)NC(C)C)C3)c1	19.2
Cc1cccc(-c2nc(C)c(CCNC(=O)c3cccc(C(F)(F)F)c3)s2)c1	196.8
COc1ccc(C[C@@H]2CCn3cc(nn3)COC[C@H](c3ccccc3)NC2=O)cc1	-24.2
Cn1nnnc1SCCNCc1ccc(-c2cccc(C(F)(F)F)c2)o1	69.5
COc1cc2c(cc1OC)CN(CCc1ccc(NC(=O)c3cccc4c(=O)c5cccc(OC)c5[nH]c34)cc1)CC2	-83.9*
SMILES	Tg IFNy HTS
Cc1ncc(CO)c(CN2CCN(c3nsc4ccccc34)CC2)c1O	-0.2
O=C(Nc1cnn(-c2ncncc2N2CCSCC2)c1)NC1CCCCC1	18.5
Cc1nc([C@H]2C[C@H]3CCN(Cc4cnn(C)c4)C[C@@H]3O2)sc1C	3.1
c1ccc(C2CN(c3ncnc4c3CCNC4)CCO2)cc1 (configuration not stated)	47.1
COc1cc(NC(=O)c2cc3ccccc3o2)ccc1NC(=O)c1cccs1	-110.6*
COc1cc2c(cc1C1CC(=O)Nc3c1c(C)nn3C)OCCO2 (configuration not stated)	11.1
CCn1c(C2CCN(c3nnnn3-c3ccccc3)CC2)n[nH]c1=O	9.2
COc1cccc(-c2nc(Cn3nnc(C(=O)Nc4ccccc4C)c3C)c(C)o2)c1OC	49.5
CNC[C@@H]1Oc2ccc(NC(=O)NC3CCCCC3)cc2CC(=O)N([C@H](C)CO)C[C@@H]1C	-5.7
COc1cc2c(c(OC)c1OC)C(=O)CC2	73.5
Cc1oc(-c2ccc(C(=O)NC3CCCCCC3)cc2)nc1CN1CCc2ccccc21	-93.0*
Cc1nc(Cl)c(Cc2ccccc2)c(N2CCCC2)n1	22.3
C[C@H](CO)N1C[C@H](C)[C@@H](CN(C)Cc2ccc(-c3ccccc3)cc2)Oc2c(NS(C)(=O)=O)cccc2C1=O	-52.3
CCc1c(C)nc(SCC(=O)c2ccc(F)cc2)[nH]c1=O	7.2
Clc1ccccc1CSc1nc2ccccc2[nH]1	-37.1
COc1cc(N2C[C@H]3COC[C@@]3(COc3ncccc3F)C2)ncn1	5.9
COc1ccc(S(=O)(=O)N(C)C[C@H]2Oc3c(NC(=O)c4nc5ccccc5s4)cccc3C(=O)N([C@@H](C)CO)C[C@@H]2C)cc1	-78.3*
COc1ccc(F)c(-c2cnc(-n3cnnc3)cc2C)c1	-81.0*
COC[C@H]1CNC(=O)[C@H]2CCN(Cc3cnn(C)c3)CC[C@@H]12	-0.5
CN1CCN(c2ncccc2CNC(=O)COCC2CCCO2)CC1 (configuration not stated)	-2.9
Cc1onc(-c2c(Cl)cccc2Cl)c1C(=O)NC(=S)Nc1ccccc1	-72.6*
CCc1nc(OCC(=O)Nc2cccc(Cl)c2)c2ccccc2n1	3.7
COCCNC(=O)C[C@@H]1CC[C@H]2[C@@H](COC[C@@H](O)CN2Cc2ccc(Cl)c(Cl)c2)O1	7.9
CC1(C)C(=O)C=C[C@@]2(C)C1CC(=O)[C@]1(C)C2CC[C@@]2(C)[C@H](c3ccoc3)OC(=O)[C@H]3O[C@]321 (some centres not stated)	25.2
CC(C)(NC(=O)c1cccs1)C(=O)N1CCCC(c2ccn[nH]2)C1 (configuration not stated)	-0.5
COc1cc(C)ccc1OCc1cc(C(=O)N(C)Cc2ncc(C)[nH]2)no1	3.0
O=C(c1cccs1)N1CC[C@H](O)[C@@H]1Cc1ccccc1	-5.6
